# Test results taken from ChEMBL document CHEMBL1157539, “Thousands of chemical starting points for antimalarial lead identification” (Nature, 2010).
# In all, about 13,000 compounds were measured (“IFI”: median about 4, highest 2% from about 17 on). Many of the other results were omitted from the sample, so the highest values are more common in it than they were.
# Assay: GSK_TCMDC: Inhibition Frequency Index (IFI). The number of non-kinase HTS assays where a compound showed > 50 % inhibition, expressed as a percentage of the number of such assays in which the compound was tested
# Type: functional
row,SMILES,IFI [%]
1,COc1ccc(-c2cc(C(=O)N[C@@H](CC3CCCCC3)C(=O)NCCN3CCCC3)ccc2O)cc1,3.45
2,CCN(CC)CCN(Cc1ccc(-c2ccc(C(F)(F)F)cc2)cc1)C(=O)Cn1c(CCc2c(F)ccc(F)c2F)nc(=O)c2ccccc21,9.09
3,Fc1ccc2[nH]c(-c3cccc(-c4ccc(CN5CCC(CCN6CCCCC6)CC5)cc4)c3)nc2c1,8.33
4,CCc1c(C(=O)NC2CCC(N3CCC(c4ccccc4OC)CC3)CC2)[nH]c2ccc(OC)cc12 (stereo not given),6.45
5,COc1ccc(S(=O)(=O)Nc2ccc(C(=O)NCc3ccc(C(F)(F)F)cc3)cc2)cc1N1CCN(CC2CC2)CC1,20
6,CCc1cc(COc2ccc(CNCCC(C)C)cc2I)c(OCc2ccccc2)c(COc2ccc(CNCCC(C)C)cc2I)c1,14.3
7,O=S(=O)(NCCN1CCCC1)c1ccc(-c2cccc(CNCc3ccc(F)cc3)c2)s1,9.65
8,CN(C)Cc1ccc(-c2cc3c(-c4ccc(CN(C)C)cc4)ccnc3[nH]2)cc1,0
9,COc1ccc2ncc(F)c(CCN3CC[C@@H](CNCc4nc5c(cc4C)SCC(=O)N5)C3)c2n1,5.83
10,Cc1cc(N(C)C)nc(Nc2ccc(NC(=O)c3c(F)cccc3Cl)cc2)n1,1.89
11,O=C(Nc1ccc(Cl)cc1)Nc1cccc(-c2cccc(-c3nc4cc(C(F)(F)F)ccc4[nH]3)c2)c1,9
12,COc1ccc(CC(Cc2ccc(OC)cc2)NCC(O)c2cccc(Cl)c2)cc1 (stereo not given),4.86
13,CCN(CCCN1CCCCC1)c1cc(C)nc(Nc2ccc(C(C)C)cc2)n1,10.3
14,CN(C)c1ccc(C(c2ccc(N(C)C)cc2)c2cc([N+](=O)[O-])ccc2Cl)cc1,1.47
15,NS(=O)(=O)c1ccc(Nc2nccc(-c3c(-c4cccc(NC(=O)c5c(F)cccc5F)c4)nn4ccccc34)n2)cc1,7.96
16,C=CCOC(=O)N1CCC(CNCc2ccc(-c3ccc(-c4nc5ccccc5[nH]4)s3)cc2)C1 (stereo not given),11
17,Clc1ccc(CNc2ccnc(NCc3cccnc3N3CCCC3)n2)c(Cl)c1,16.7
18,COc1ccc(-c2ccccc2OCCCNc2nc(NCCc3ccc(O)cc3)nc(N3CCNCC3)n2)cc1,13.8
19,Fc1ccc2[nH]c(-c3cccc(-c4ccc(CNCc5ccccc5)cc4)c3)nc2c1,8.57
20,O=[N+]([O-])c1ccc(C=NNc2nc3ccccc3[nH]2)cc1,0
21,CO/C(=C\C=C\c1cc2cc(Cl)c(Cl)cc2[nH]1)C(=O)NCCCNC12CC3CC(CC(C3)C1)C2,21.1
22,COc1ccc(Cl)cc1C(=O)Nc1ccc(-c2nc3ccccc3[nH]2)cc1,6.52
23,CN(C)c1ccc(CN2CCC(NC(=O)c3ccc(-c4cccc(C(F)(F)F)c4)s3)CC2)cc1,17.2

row,SMILES,IFI [%]
1,NC1=NC2(CCCCC2)N(OCCCCCCC2CCCCC2)C(N)=N1,27.6
2,c1ccc2c(NCCCCCCNc3ccnc4ccccc34)ccnc2c1,4.55
3,COc1ccc(Cc2nc(/N=C(\N)Nc3ccccc3)ccc2OC)cc1,22.6
4,Cc1ccc2c(=NN=Cc3cccc(Cl)c3)cc(C)[nH]c2c1,10.1
5,FC(F)(F)c1cccc(Nc2nc3ccccc3nc2Nc2cccc(C(F)(F)F)c2)c1,10
6,Cc1cccc2nc(-c3ccc(-c4ccc(CN5CCCC(N)C5)cc4)cc3)[nH]c12 (stereo not given),4.23
7,CC(C)c1ccc(NC(=O)NCC2CCCN(CCCCCNC(=O)/C=C/c3ccc(Cl)c(Cl)c3)C2)cc1 (stereo not given),12.1
8,Cc1cc(OCCCNc2nc(NCCc3ccc(O)cc3)nc(N3CCNCC3)n2)c(Cl)c(C)c1Cl,18.5
9,Cc1cccc2nc(-c3ccc(-c4ccc(CN5CCCC(N)C5)cc4)s3)[nH]c12 (stereo not given),5.56
10,CCOC(=O)c1c(-c2ccccc2)nc2c(sc3ccccc32)c1O,1.48
11,N=C(Nc1ccccc1)Nc1cccc(Cc2ccc([N+](=O)[O-])cc2)n1,19.9
12,COCCN1CCN(Cc2ccc(-c3ccc(-c4nc5cccc(C)c5[nH]4)s3)cc2)CC1,6.86
13,CC(=NNC(S)=Nc1ccccc1Cl)c1ccccn1,6.57
14,Cc1cccc2nc(-c3cccc(-c4cccc(CNCc5ccc(S(C)(=O)=O)cc5)c4)c3)[nH]c12,8.65
15,CCOc1ccc2nc3cc([N+](=O)[O-])ccc3c(N)c2c1,6.34
16,Nc1cccc(CNCc2cccc(-c3ccc(-c4nc5ccccc5[nH]4)cc3)c2)c1,3.81
17,Cc1cc([N+](=O)[O-])ccc1NC(=O)Nc1cccc(C(F)(F)F)c1,7.89
18,CCOc1ccc2nc3cc(NC(=O)c4ccco4)ccc3c(N)c2c1,20.5
19,Oc1ccc(CCNc2nc(NCCCOc3ccccc3-c3cccc(C(F)(F)F)c3)nc(N3CCNCC3)n2)cc1,10.5
20,CCn1c(-c2nonc2N)nc2c(-c3cccc(NC(=O)Nc4ccc5c(c4)CCC5)c3)ncc(OCCCN)c21,14.8
21,Cc1ccc(OCC2CCN(c3ncc(C(=O)NC4CC4)cc3Cl)CC2)cc1,0
22,Cc1cc(NCCC(=O)NCCc2ccccc2)nc(NCCc2ccc(F)cc2)n1,4.55
23,O=C(Nc1ccccc1)N(Cc1ccc(-c2cccc(CNC3CCCC3)c2)cc1)C1CCN(Cc2ccccc2)CC1,7.04

row,SMILES,IFI [%]
1,CN(C)c1ccc(OCCCCCCOc2ccccc2)cc1,0.72
2,Clc1ccc(Nc2nc3nonc3nc2Nc2ccc(Cl)c(Cl)c2)cc1,19.4
3,NC1=NC2(CCCCC2)N(OCCCCCCc2ccccc2)C(N)=N1,23.9
4,CC1(CCc2ccccc2)N=C(N)N(Cc2ccccc2)C(=O)C1c1ccc(Cl)c(Cl)c1 (stereo not given),19.2
5,CCCCOc1cc2c(cc1OCC)C(C=Cc1ccc(Cl)cc1Cl)=NCC2,6.67
6,Cc1ccc(F)c(OCC2CCN(c3ncc(C(=O)NC4CC4)cc3Cl)CC2)c1,17.3
7,CN(C)CCNc1ncnc2c1[nH]c1ccc(Cl)cc12,0
8,COc1ccc(-c2ccccc2CNc2nc(NCCc3ccc(O)cc3)nc(N3CCNCC3)n2)cc1,13.4
9,Clc1ccc(OCc2ccccc2)c(Cc2ccc(-c3nc4cnccc4[nH]3)o2)c1,12.2
10,Cc1cc(N2CCCC2)nc(Nc2ccc(NC(=O)COc3ccccc3)cc2)n1,22.2
11,Cc1ccc(NC(=O)c2cc(S(=O)(=O)NC(C)(C)C)ccc2C)nc1,0
12,COc1ccccc1CCNc1nc(C)cc(N[C@@H](Cc2ccccc2)C(=O)NCCCOC(C)C)n1,0
13,Oc1c(C(Nc2nc3ccccc3s2)c2ccc(OC(F)F)cc2)ccc2cccnc12 (stereo not given),9.4
14,CCn1cc(-c2nc(-c3cc(OC)cc(OC)c3)no2)c(=O)c2ccccc21,4.35
15,O=C(Cn1c(SCc2cccc(F)c2F)cc(=O)c2ccccc21)N(CCCn1ccnc1)Cc1ccc(-c2ccc(C(F)(F)F)cc2)cc1,2.17
16,O=C(NC1CCN(CCCc2ccccc2)CC1)c1ccc(-c2cccc(C(F)(F)F)c2)s1,17.2
17,N/C(=N\c1cccc(Cc2ccccc2)n1)NCc1ccccc1,21
18,COc1ccc(-c2csc(C(=O)NC3CCC(N4CCC(c5ccccc5C)CC4)CC3)c2)cc1 (stereo not given),14
19,Nc1cccc(CNCc2ccc(-c3cccc(-c4nc5cc(C(F)(F)F)ccc5[nH]4)c3)cc2)c1,15.2
20,CCCCCc1ccc(NC(=O)Nc2ccc(Cn3ncc(N4CCCNCC4)c(Cl)c3=O)cc2)cc1,9.09
21,OC(CNc1ccnc(Nc2ccccc2)n1)c1ccc(C(F)(F)F)cc1 (stereo not given),8.08
22,CN1CCN(CCCN(Cc2ccc(-c3ccc(CNCCc4ccccc4)cc3)cc2)C(=O)c2cccs2)CC1,9.03
23,c1ccc2cc(CNCCCN3CCN(CCCNCc4ccc5ccccc5c4)CC3)ccc2c1,11.7

row,SMILES,IFI [%]
1,Cc1ccc(Nc2nccc(Nc3ccc4c(c3)nc(Nc3cc(C(C)(C)C)on3)n4C)n2)cc1S(C)(=O)=O,7.63
2,O=C(Nc1ccc(-c2cccc(-c3nc4cc(C(F)(F)F)ccc4[nH]3)c2)cc1)c1ccncc1,6.42
3,COC(=O)c1ccc(CCC(C)NCC(O)c2cccc(Cl)c2)cc1 (stereo not given),2.88
4,COc1ccc2c(CNCCCCCCNCc3c(OC)ccc4cc(OC)ccc34)c(OC)ccc2c1,7.38
5,NS(=O)(=O)c1cccc(-c2ccc3nccc(-c4cccc(S(N)(=O)=O)c4)c3c2)c1,0
6,CCCCOc1c(CCNCCCCNCCc2cc(F)c3ccccc3c2OCCCC)cc(F)c2ccccc12,19.6
7,CN1CCN(c2ccc3[nH]c(-c4ccc(Cc5cc(Cl)ccc5OCc5ccccc5)o4)nc3c2)CC1,24.7
8,Cc1ccc(C2(CN3CCC(NC(=O)c4n[nH]cc4Cl)CC3)CCCCC2)cc1,8.33
9,Cc1ccc(-c2nn3c(O)c4c(nc3c2C)CCCC4)cc1,0.88
10,CC(C)Oc1ccc(CCCON2C(=N)N=C(N)NC2(C)C)cc1,5.63
11,COc1cc2nc(SCCCC#N)n(C3CCCCCC3)c(=N)c2cc1OC,3.6
12,COc1ccc(CON2C(=N)N=C(N)NC2(C)C)cc1OC,1.47
13,O=C(Nc1cccc([N+](=O)[O-])c1)Nc1ccc(Cl)c(C(F)(F)F)c1,10
14,Oc1ccc2nc(NCCCc3ccccc3)nc(NCCc3ccccc3)c2c1,14.1
15,Cc1ccc(C(=O)Nc2ccc(F)cc2)cc1-c1nc(NC2CC(C)(C)NC(C)(C)C2)nc2c1ccc(=O)n2-c1c(F)cccc1F,10.9
16,Cc1cc(N[C@@H](Cc2ccccc2)C(=O)Nc2ccccc2)nc(NCC2CCCCC2)n1,11.6
17,CCCCCCCOc1ccc(NC(=O)Nc2ccc(Cn3ncc(N4CCCNCC4)c(Cl)c3=O)cc2)cc1,19.1
18,CCn1c(-c2nonc2N)nc2c(-c3cccc(NC(=O)Nc4ccccc4OC)c3)ncc(OCCCN)c21,20.5
19,CCN(CC)CCn1c(=N)n(CC(O)c2ccc(Cl)c(Cl)c2)c2ccccc21 (stereo not given),6.52
20,CCOc1cc2ccccc2cc1CNCCCCCCNCc1cc2ccccc2cc1OCC,11.5
21,Cc1ccc2nc(N/C(N)=N/C(=O)NC3CCCCC3)nc(C)c2c1,3.42
